Inconclusive results are not listed. Entries that show only a call come without a potency. Calls of active or inactive are those of the source. Calls come from the whole dose curve; as a rule, active = well fitted cell-killing curve with a large enough effect; inconclusive = small, poorly fitted or top-dose-only effect, or effect the other way; inactive = no such curve, though single readings can be large or run the other way.

In PubChem BioAssay (NCATS) one finds Potency data, which are given here for 40 molecules.
Potency is the fitted concentration of half-maximal effect.

A short description of the experiment: Quantitative High-Throughput drug screen in 47 multiple myeloma cell lines against the NCATS MIPE library collection: PE2_PLB cell viability assay (AID 1919869). Note: nearly all actives have a fitted effect of over 35% in size. As to conditions: PE2_PLB myeloma cells viability, ATP luminescence, 48 h; series mostly up to 45.8 µM. The source says: PI: Beverly A. Mock Ph.D.
Laboratory of Cancer Biology and Genetics,
Center for Cancer Research, National Cancer Institute,
National Institute of Health, Bethesda, Maryland
Drug resistance and disease progression are common in multiple myeloma (MM) patients, underscoring the need for new therapeutic combinations. […] We hypothesized that effective combinations would reduce MYC expression and enhance p16 activity. […] These preclinical data identify potentially useful drug combinations for evaluation in drug-resistant MM and reveal potential mechanisms of combined drug sensitivity.
Described herein is the primary MIPE qHTS used to cherrypick compounds. Validated compounds were then further tested for potential synergistic activiy.
[1] Peat TJ, Gaikwad SM, Dubois W, Gyabaah-Kessie N, Zhang S, Gorjifard S, Phyo Z, Andres M, Hughitt VK, Simpson RM, Miller MA, Girvin AT, Taylor A, Williams D, D'Antonio N, Zhang Y, Rajagopalan A, Flietner E, Wilson K, Zhang X, Shinn P, Klumpp-Thomas C, McKnight C, Itkin Z, Chen L, Kazandijian D, Zhang J, Michalowski AM, Simmons JK, Keats J, Thomas CJ, Mock BA. Drug combinations identified by high-throughput screening promote cell cycle transition and upregulate Smad pathways in myeloma. Cancer Lett. 2023 Aug 1;568:216284. doi: 10.1016/j.canlet.2023.216284. Epub 2023 Jun 24. PMID: 37356470; PMCID: PMC10408729.
SEQUENCE No. (e.g., 1, 2, 3, etc.); […] (e.g., Cells, Incubation, Reagent, etc.); VALUE and DESCRIPTION.
1; Cells; 5 uL; white, solid bottom 1536-well Greiner assay plate.
2; Compounds; 23 nL; Kalypsis pin tool (Wako USA) equipped with a 1536-well pin head to transfer to the assay plates.
3; Incubation; 48 hours; 37C incubation.
4; Reagent;5uL; CellTiter Glo (Promega).
5; Detector; 425V; Luminescence; Viewlux PerkinElmer.
NOTES (numbers refer to Sequence numbers above)
1. The cell-based screening methods employed in this study were like those previously published. Briefly, the corresponding myeloma cell lines were screened in 1,536-well plates with 500 cells, 5-uL per well for inhibition of cell viability (assessed by measuring ATP levels with CellTiterGlo).
2. NCATS MIPE 4.0 library of approved and investigational drugs were added using the Kalypsis pin tool. Wells treated with DMSO only for 100% viability and media only for 0% viability were used as controls.
3. The assay plates were covered and incubated for 48 hours in a 37C, 5% CO2 incubator with controlled humidity.
4. After 48 hours, CellTilter-GloTM luminescent substrate mix (Promega) reagent was added to the assay plate and plates we incubated for 5 min at room temperature.
5. Signal was measured as median relative luminescence units on a ViewLux (PerkinElmer) multiplate reader.
[1] Heske CM, Davis MI, Baumgart JT, Wilson K, Gormally MV, Chen L, Zhang X, Ceribelli M, Duveau DY, Guha R, Ferrer M, Arnaldez FI, Ji J, Tran HL, Zhang Y, Mendoza A, Helman LJ, Thomas CJ. Matrix Screen Identifies Synergistic Combination of PARP Inhibitors and Nicotinamide Phosphoribosyltransferase (NAMPT) Inhibitors in Ewing Sarcoma. Clin Cancer Res. 2017 Dec 1;23(23):7301-7311. doi: 10.1158/1078-0432.CCR-17-1121. Epub 2017 Sep 12. PMID: 28899971; PMCID: PMC6636827.
`CN1CCN(c2c(F)cc3c(=O)c(C(=O)O)cn4c3c2OCN4C)CC1`: the Potency result was “inactive”. As to `CCn1cc(C(=O)O)c(=O)c2cc(F)c(N3CCNCC3)cc21`, the Potency entry is “inactive”. The value for `CCCCS(=N)(=O)CCC(N)C(=O)O` (stereo not given) was “inactive”; that for `CCOC(=O)[C@H](CCc1ccccc1)N[C@H]1CCc2ccccc2N(CC(=O)O)C1=O` was 20.9 µM (active). Regarding `COc1nc(N)nc2c1ncn2[C@@H]1O[C@H](CO)[C@@H](O)[C@@H]1O`, the Potency result is “inactive”. The value for `COc1cc([C@@H]2c3cc4c(cc3[C@H](O)[C@H]3COC(=O)[C@H]23)OCO4)cc(OC)c1OC` was “inactive”; that for `O=C(NCC1CN(c2ccc(N3CCOCC3=O)cc2)C(=O)O1)c1ccc(Cl)s1` (stereo not given) was “inactive”; that for `CC(=O)[C@H]1CC[C@H]2[C@@H]3CC=C4C[C@@H](O)CC[C@]4(C)[C@H]3CC[C@]12C` was “inactive”. The value for `CC(C)C1CCC(C(=O)N[C@H](Cc2ccccc2)C(=O)O)CC1` (stereo not given in full) was “inactive”; that for `CCCCCCNC(=O)n1cc(F)c(=O)[nH]c1=O` was “inactive”; that for `O=C(O)c1cn(C2CC2)c2cc(N3CCNCC3)c(F)cc2c1=O` was “inactive”.

With `C[C@@H](NCCCc1cccc(C(F)(F)F)c1)c1cccc2ccccc12`, the Potency result is “inactive”. Consider `CCC(=O)O[C@]1(C(=O)SCF)[C@H](C)C[C@H]2[C@@H]3C[C@H](F)C4=CC(=O)C=C[C@]4(C)[C@@]3(F)[C@@H](O)C[C@@]21C`, for which the Potency entry was “inactive”. The value for `O=C(O)c1cccnc1` was “inactive”; that for `Cn1nnc2c(C(N)=O)ncn2c1=O` was “inactive”. The value for `Cc1noc(NS(=O)(=O)c2ccc(N)cc2)c1C` was “inactive”. For the molecule `Cc1cccc(Nc2ccncc2S(=O)(=O)NC(=O)NC(C)C)c1`, the Potency result is “inactive”. The value for `C#CCN[C@@H]1CCc2ccccc21` was “inactive”; that for `COC(c1ccccc1)(c1ccccc1)[C@H](Oc1nc(C)cc(C)n1)C(=O)O` was “inactive”.

Consider `CNNCc1ccc(C(=O)NC(C)C)cc1`, for which the Potency entry was “inactive”. The result for `N=C(N)c1ccc(OCCCCCOc2ccc(C(=N)N)cc2)cc1` reads 5.9 µM (active).

Consider `COc1ccc2cc3[n+](cc2c1OC)CCc1cc2c(cc1-3)OCO2`, for which the Potency is 14.8 µM (active).

For the molecule `Cn1c(=O)c2c(ncn2CC(O)CO)n(C)c1=O` (stereo not given), the Potency entry was “inactive”.

As to `CCCc1cc(C(N)=S)ccn1`, the Potency entry was “inactive”. As for `CN1CCN(c2c(F)cc3c(=O)c(C(=O)O)cn(CCF)c3c2F)CC1`, the Potency entry was “inactive”. The value for `CC(N)C12CC3CC(CC(C3)C1)C2` (stereo not given) was “inactive”; that for `CC(C)C[C@H](NC(=O)[C@H](CCc1ccccc1)NC(=O)CN1CCOCC1)C(=O)N[C@@H](Cc1ccccc1)C(=O)N[C@@H](CC(C)C)C(=O)[C@@]1(C)CO1` was 0.001 µM (active); that for `COc1ccccc1OCC(O)COC(N)=O` (stereo not given) was “inactive”. Consider `NC(N)=NC(N)=NCCc1ccccc1`, for which the Potency is 16.6 µM (active). The value for `CCN(CC)CC#CCOC(=O)C(O)(c1ccccc1)C1CCCCC1` (stereo not given) was “inactive”; that for `CC(C)NCC(O)c1ccc(NS(C)(=O)=O)cc1` (stereo not given) was “inactive”; that for `CNS(=O)(=O)Cc1ccc2[nH]cc(CCN(C)C)c2c1` was 14.8 µM (active). The result for `CCN[C@H]1C[C@H](C)S(=O)(=O)c2sc(S(N)(=O)=O)cc21` reads “inactive”. The value for `Cc1cccc(N(C)C(=S)Oc2ccc3ccccc3c2)c1` was “inactive”. For the molecule `COc1cnc(NS(=O)(=O)c2ccc(N)cc2)nc1`, the Potency entry is “inactive”. Take `C[C@@H]1C[C@H]2[C@@H]3CCC4=CC(=O)C=C[C@]4(C)[C@@]3(Cl)[C@@H](O)C[C@]2(C)[C@@]1(OC(=O)c1ccco1)C(=O)CCl`: the Potency was 5.9 µM (active). The value for `CCOC(=O)c1ccc(C#Cc2ccc3c(c2)C(C)(C)CCS3)nc1` was “inactive”; that for `COc1ncnc(NS(=O)(=O)c2ccc(N)cc2)c1OC` was “inactive”; that for `COc1cc(NCc2ccc3nc(N)nc(N)c3c2C)cc(OC)c1OC` was 1.66 µM (active).

With `CC(C)(C)NC(=O)[C@H]1CC[C@H]2[C@@H]3CC[C@H]4NC(=O)C=C[C@]4(C)[C@H]3CC[C@]12C`, the Potency was 1.32 µM (active).
